Measured values: PubChem BioAssay AID743315 (Broad Institute, 2014)
Entries with a potency or affinity are not part of this list. The source made the active and inactive calls.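 The calls were made as follows: active = cell killing, with a fitted active concentration at or below twice the top valid dose tested; inconclusive = flat curve with moderate cell loss, or an unreliable fit; inactive = effect in the rising direction, plus the rest.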

Experiment: loss of HEK293T viability via ATP – cell-based, plate reader, dry powder, set 10, cytotoxicity control, dose response (AID 743315)
Conditions: CellTiter-Glo ATP luminescence, 72 h; series mostly up to 26 µM

| Structure (SMILES) | outcome |
| --- | --- |
| CC(C)(C)c1ccccc1OCCn1c(=S)[nH]c2ccccc21 | inactive |
| COc1ccccc1OCCn1c(=S)[nH]c2ccccc21 | inactive |
| S=c1[nH]c2ccccc2n1CCOc1ccc(Cl)cc1 | inactive |
| Cc1ccc(C(C)C)c(OCCn2c(=S)[nH]c3ccc(Cl)cc32)c1 | inactive |
| Cc1cccc2[nH]c(=S)n(CCOc3ccccc3)c12 | inactive |
| CCOc1ccc(OCCn2c(=S)[nH]c3ccccc32)cc1 | inactive |
| c1ccc(OCCn2cnc3ccccc32)cc1 | inactive |
| Cc1ccc(C(C)C)c(OCCn2c(=S)[nH]c3cc(F)ccc32)c1 | inactive |
| Cc1ccc(C(C)C)c(OCCn2c(=S)[nH]c3ccccc32)c1 | inactive |
| Cc1ccc(C(C)C)c(OCCn2c(=S)[nH]c3c(C)cccc32)c1 | inactive |
| Cc1ccc2c(c1)[nH]c(=S)n2CCOc1ccccc1 | inactive |
| CC(C)(C)c1ccc(OCCn2c(=S)[nH]c3ccccc32)cc1 | inactive |
| CC(C)c1ccccc1NCCn1c(=S)[nH]c2ccccc21 | inactive |
| Cc1ccc(C(C)C)c(OCCn2c(CO)nc3ccccc32)c1 | inactive |
| Cc1ccc(C(C)C)c(OCCn2c(=S)[nH]c3c(F)cccc32)c1 | inactive |
| Cc1ccc(C(C)C)c(OCCn2c(=S)[nH]c3c(Cl)cccc32)c1 | inactive |
| Fc1ccc2c(c1)[nH]c(=S)n2CCOc1ccccc1 | inactive |
| Cc1ccc(OCCn2c(=S)[nH]c3ccccc32)c(C(C)C)c1 | inactive |
| COCc1nc2ccccc2n1CCOc1ccc(C(C)(C)C)cc1 | inactive |
| S=c1[nH]c2cccc(Cl)c2n1CCOc1ccccc1 | inactive |
